Bioassay records from PubChem BioAssay.
Compounds with a hit are over-represented: about 3.8% of the library has one in this group of screens.
HT1080 IDH1KD tx: kills HT-1080 cells with IDH1 knockdown; HT-1080 IDH1 knockdown viability, ATP luminescence, 48 h; Potency, µM (doses to about 46.1 µM), hits mostly cytotoxic; 360,000 tested, 2% active; AID 686971
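Using the IDH1-knockdown HT-1080 line run in the same batch and compound series as the NT line, viability after 48 h at 37 °C was determined by CellTiter-Glo luminescence and expressed as % activity.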
HepG2 tox: kills HepG2 cells in TGF-b inhibitor counter-screen | HepG2 CAGA-GFP viability, ATP luminescence, 18 h | AID 588856 | Potency, µM (titrated, usually from 46.1 µM), usual class: cytotoxic | 410,000 tested, 0.76% active
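HepG2 CAGA-GFP cells (1000/well, DMEM with 1% FBS) received compound, then TGF-beta at 500 pg/mL final, and were incubated 18 hours at 37 degrees C. Viability was read by CellTiter-Glo luminescence. Media-only wells were set as complete cell-killing and DMSO as no toxicity.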
HT1080NT lethal: kills 2HG-producing HT-1080-NT fibrosarcoma cells | Potency, µM (series often up to 46.1 µM), most hits filed as cytotoxic | HT-1080-NT fibrosarcoma viability, CellTiter-Glo ATP luminescence, 48 h | AID 686970 | 360,000 tested, 1.6% active;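 also: NT is the 2HG producing partner of a matched IDH1 knockdown line; nearly all actives have a fitted effect of over 55% in size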
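750 cells/well, RPMI + 5% FBS; 2 h settle, compound pin-transfer, 48 h at 37 degrees C. CellTiter-Glo 10 min RT, luminescence. Normalized to DMSO and media-only wells.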
TGFb inhibitor: TGF-b pathway inhibition; Potency, µM (doses to about 46.1 µM), hits mostly inhibitors; 410,000 tested, 1.2% active; AID 588855; HepG2 CAGA-GFP TGF-b/SMAD3 reporter, GFP fluorescence, 18 h; TGF-beta stimulated, 500 pg/mL final; also: nearly all actives have a fitted effect of over 65% in size
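HEPG2 CAGA-GFP, 1000 cells/well; 2 h settle, 37 C; cpd via pin tool; TGF-b 500 pg/mL final; 18 h, 37 C; GFP imaging ex488/em500-530; %Activity normalised to -TGF-b and +DMSO controls; CRC fit, curve class.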
ATXN viability: cell viability loss in ATXN counter-screen; Potency, µM (doses to about 56.7 µM), most hits filed as cytotoxic; S2 cells (HEK-293 line with an ATXN2-luciferase reporter) viability, CellTiter-Fluor protease fluorescence, 24 h; 400,000 tested, 0.49% active; also: nearly all actives have a fitted effect of over 40% in size
ATXN2 expr inh: inhibitors of ATXN2 expression. HEK-293 ATXN2-luciferase reporter, luminescence, 24 h. Potency, µM (highest dose often 57 µM), usual class: inhibitors. 360,000 tested, 0.72% active. AID 1745845; also: nearly all actives have a fitted effect of over 55% in size
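qHTS (up to 57 uM final) was run with 24 h compound exposure of reporter cells at 37 °C. Each well was multiplexed: SteadyGlo luminescence measured ATXN2-luciferase expression after a fluorogenic Gly-Phe-AFC viability readout (25 uM final).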
Each line names hits and unclear results; the compound was inactive in the other large screens; ! = a repeat was not active. Calls follow the shape of the dose curve; as a rule, active = well fitted curve in the direction sought with a large enough effect; inconclusive = small, poorly fitted or top-dose-only effect, or another doubt; inactive = no such curve, though single readings can be large; an effect the other way counts as inactive or inconclusive.

C/C(=N\NC(=O)C1CC1c1ccccc1)c1cccc([N+](=O)[O-])c1 (stereo not given)	TGFb inhibitor 11µM
COc1ccc(NCc2nnc(SCC(=O)Nc3nc(-c4ccccc4)cs3)n2-c2ccccc2)cc1	ATXN viability inconclusive
COc1ccc(NC(=O)/C(C#N)=C\c2cc(C)n(-c3ccc4c(c3)OCO4)c2C)cc1	HT1080 IDH1KD tx 2.1µM, HT1080NT lethal 1.8µM, ATXN2 expr inh inconclusive
COc1ccc(CCn2c3c(c(=O)[nH]c2=S)CN(c2ccccc2)CN3)cc1OC	none (no result: HepG2 tox, TGFb inhibitor, ATXN viability, ATXN2 expr inh)
COc1ccc(C(=O)Nc2nnc(-c3ccco3)s2)cc1	ATXN viability inconclusive, ATXN2 expr inh 7.9µM
CCCCCn1c(-c2ccc(OC)c(OC)c2)nc2ccccc21	TGFb inhibitor inconclusive, ATXN viability inconclusive, ATXN2 expr inh inconclusive (no result: HT1080 IDH1KD tx, HT1080NT lethal)
O=C(N/N=C/c1ccc(Br)cc1)c1ccc(NC(=O)c2ccccc2)cc1	none (no result: ATXN2 expr inh)
COc1cccc(C(=O)Nc2c3c(nn2-c2ccc(C)cc2C)CS(=O)(=O)C3)c1OC	HepG2 tox 3.2µM (no result: HT1080 IDH1KD tx, HT1080NT lethal)
CCS(=O)(=O)c1nnnn1-c1ccccc1S(C)(=O)=O	HT1080 IDH1KD tx 12.6µM, HT1080NT lethal 17.8µM, TGFb inhibitor 11.2µM, ATXN viability inconclusive
O=C(CCl)NC(Cc1ccccc1)c1ccccc1 (stereo not given)	HT1080 IDH1KD tx 16µM, HT1080NT lethal inconclusive, ATXN viability inconclusive, ATXN2 expr inh inconclusive
CC(=O)Nc1ccc(S[C@@H](CCN2CC[C@H](C(C)(C)C)CCC2=O)c2ccccc2)cc1	HT1080 IDH1KD tx inconclusive, TGFb inhibitor inconclusive, ATXN viability 32µM, ATXN2 expr inh inconclusive
COc1ccc(C(=O)Nc2ccc(NC(=O)c3cccc(F)c3)cn2)cc1	none
Cc1cccc2c1-c1sc(C(=O)NCCCN3CCN(c4cccc(Cl)c4)CC3)cc1CO2	TGFb inhibitor 12.6µM, ATXN viability inconclusive, ATXN2 expr inh inconclusive (no result: HT1080 IDH1KD tx, HT1080NT lethal)
CCN(CC)CCN(C(=O)/C=C/c1cccs1)c1nc2ccc(Cl)cc2s1	HT1080 IDH1KD tx inconclusive (no result: ATXN2 expr inh)
Cc1cc(C(F)(F)F)c(C#N)c(SCC(=O)Nc2nc3ccccc3s2)n1	HT1080 IDH1KD tx 18.4µM, HT1080NT lethal inconclusive
O=S1(=O)CCOC[C@H](c2ccccc2)N1Cc1ccc(Cl)c(Cl)c1	TGFb inhibitor inconclusive (no result: HT1080 IDH1KD tx, HT1080NT lethal, ATXN viability, ATXN2 expr inh)
COc1ccc(NC(=O)C2CC23CCN(Cc2cccc4ncccc24)CC3)cc1Cl (stereo not given)	none (no result: HT1080 IDH1KD tx, HepG2 tox, HT1080NT lethal, TGFb inhibitor, ATXN2 expr inh)
NCCCN(Cc1ccccc1)c1ccc(Br)cn1	none (no result: HepG2 tox, TGFb inhibitor, ATXN viability, ATXN2 expr inh)
COc1ccc(CCNC(=O)c2ccc([N+](=O)[O-])cc2Cl)cc1OC	none
O=C(CCc1nc2ccccc2c(=O)[nH]1)NCCN1C(=O)S/C(=C\c2ccc(OC(F)F)cc2)C1=O	HT1080 IDH1KD tx inconclusive, HepG2 tox 10µM
N#Cc1c(-n2ncnc2-c2cccc(Cl)c2)sc2c1CCCCC2	none (no result: HT1080 IDH1KD tx, HT1080NT lethal)
CCN(CC)Cc1cc2[nH]c3c4ccc(Cl)cc4ncc3c2cc1OC	HT1080 IDH1KD tx inconclusive, HT1080NT lethal 22µM! (no result: ATXN2 expr inh)
CO[C@H]1C[C@H](O[C@H]2[C@H](C)O[C@@H](O[C@@H]3/C(C)=C/C[C@@H]4C[C@@H](C[C@]5(C=C[C@H](C)[C@@H](C6CCCCC6)O5)O4)OC(=O)[C@@H]4C=C(C)[C@@H](O)[C@H]5OC/C(=C\C=C\[C@@H]3C)[C@]54O)C[C@@H]2OC)O[C@@H](C)[C@@H]1O	ATXN viability 3.2µM (no result: HT1080 IDH1KD tx, HepG2 tox, HT1080NT lethal, TGFb inhibitor, ATXN2 expr inh)
CC(=O)Nc1cccc(NC(=O)CSc2cn(CC(=O)N3CCCCCC3)c3ccccc23)c1	none (no result: HT1080 IDH1KD tx, HT1080NT lethal, ATXN viability, ATXN2 expr inh)
Cc1ccc(-n2cc(CN(C)Cc3ncc[nH]3)c(-c3cccc(C)c3)n2)cc1	HT1080 IDH1KD tx 18µM, HT1080NT lethal 18µM, TGFb inhibitor inconclusive, ATXN viability inconclusive, ATXN2 expr inh inconclusive
CN(c1cccc(NC(=O)c2ccc(C(C)(C)C)cc2)c1)S(C)(=O)=O	HT1080 IDH1KD tx inconclusive, HT1080NT lethal 23.1µM, ATXN2 expr inh inconclusive
Cc1nn(C(C)(C)C)c(OC(=O)c2cccs2)c1S(=O)(=O)c1ccccc1	HT1080 IDH1KD tx inconclusive, HT1080NT lethal 21µM, TGFb inhibitor inconclusive
COc1cccc2sc(Nc3nnc(-c4ccccc4Cl)o3)nc12	HT1080 IDH1KD tx inconclusive, HT1080NT lethal inconclusive, TGFb inhibitor inconclusive, ATXN viability inconclusive, ATXN2 expr inh inconclusive
C(=Nc1cccnc1)c1ccc2ccccc2n1	none (no result: HT1080 IDH1KD tx, HT1080NT lethal, ATXN viability, ATXN2 expr inh)
COc1ccc(OC)c(NC(=O)N2CCC3(CC2)Oc2ccccc2C(=O)N3Cc2ccccc2F)c1	none (no result: HT1080 IDH1KD tx, HT1080NT lethal, TGFb inhibitor, ATXN viability, ATXN2 expr inh)
CCCCCCCCCCCCCCCC(C)C1=NCCN1 (stereo not given)	none (no result: HT1080 IDH1KD tx, HT1080NT lethal, ATXN viability, ATXN2 expr inh)
COc1cc(NC(=O)C2CCN(S(=O)(=O)c3c(C)noc3/C=C/c3ccccc3F)CC2)cc(OC)c1OC	none (no result: HT1080 IDH1KD tx, HT1080NT lethal, ATXN viability, ATXN2 expr inh)
Nc1ccc(/C=C/c2nc3ccccc3s2)cc1	none (no result: HT1080 IDH1KD tx, HT1080NT lethal, ATXN viability, ATXN2 expr inh)
Cc1cccc2c1-c1sc(C(=O)Nc3ccccc3N3CCN(C)CC3)cc1CO2	HepG2 tox 15.8µM, HT1080NT lethal inconclusive, TGFb inhibitor inconclusive, ATXN viability inconclusive, ATXN2 expr inh 28.2µM
Cc1nn(-c2ccc(F)cc2)c(-n2cccc2)c1C(=O)NCCCN1CCN(c2cccc(Cl)c2)CC1	HepG2 tox 17.8µM, TGFb inhibitor 11.2µM, ATXN viability inconclusive, ATXN2 expr inh inconclusive (no result: HT1080 IDH1KD tx, HT1080NT lethal)
CCOc1cc(/C=N/NC(=O)Cn2nc([N+](=O)[O-])cc2C)cc(Br)c1OCc1ccccc1F	HT1080 IDH1KD tx 10µM, HT1080NT lethal inconclusive
